Laboratory results reported in PubChem BioAssay AID1494157 (National Center for Advancing Translational Sciences (NCATS), 2020).
Records with an inconclusive call do not appear. Calls of active or inactive are those of the source. Calls follow the shape of the full dose curve.

Test: Confirmatory qHTS for inhibitors of MERS-S pseudo-typed particle cell entry

| SMILES | Potency |
| --- | --- |
| COc1ccc2cc1Oc1ccc(cc1)C[C@H]1c3c(cc4c(c3Oc3cc5c(cc3OC)CCN(C)[C@@H]5C2)OCO4)CCN1C | 1.71 µM (active) |
| Nc1ccn([C@@H]2O[C@H](CO)[C@@H](O)C2(F)F)c(=O)n1 | 0.215 µM (active) |
| CC(CN(C)C)CN1c2ccccc2CCc2ccccc21 (stereo not drawn) | 17.1 µM (active) |
| N#CC(c1ccc(Cl)cc1)c1c(Cl)cc(-n2ncc(=O)[nH]c2=O)cc1Cl (stereo not drawn) | 7.64 µM (active) |
| Cc1cn([C@H]2C[C@H](N=[N+]=[N-])[C@@H](CO)O2)c(=O)[nH]c1=O | 0.242 µM (active) |
| C=CC(=O)Nc1cc(Nc2nccc(-c3cn(C)c4ccccc34)n2)c(OC)cc1N(C)CCN(C)C | 6.81 µM (active) |
| COc1cccc2c1C(=O)c1c(O)c3c(c(O)c1C2=O)C[C@@](O)(C(C)=O)C[C@@H]3O[C@H]1C[C@H](N)[C@H](O)[C@H](C)O1 | 3.83 µM (active) |
| C[C@@H](c1nc(-c2ccc(C#N)cc2)cs1)[C@](O)(Cn1cncn1)c1cc(F)ccc1F | 5.41 µM (active) |
| CNCCCC12CCC(c3ccccc31)c1ccccc12 | 21.5 µM (active) |
| Cc1nn(C)c2c1C(c1ccccc1F)=NCC(=O)N2C | 10.8 µM (active) |
| C=C(C)[C@H]1Cc2c(ccc3c2O[C@@H]2COc4cc(OC)c(OC)cc4[C@@H]2C3=O)O1 | 0.0136 µM (active) |
| Oc1c(Cl)cc(Cl)c(Cl)c1Cc1c(O)c(Cl)cc(Cl)c1Cl | 0.857 µM (active) |
| CC(=O)Oc1ccccc1C(=O)Nc1ncc([N+](=O)[O-])s1 | 10.8 µM (active) |
